Most compounds without a hit are left out; they make up all but 2.7% or so of the library.
SENP8 block-1 – inhibitors of human SENP8 protease. Q96LD8. recombinant SENP8, Nedd8 substrate fluorescence. inhibition, % at 20 µM. 360,000 compounds, 0.64% hits; in the data active = inhibition mostly above about 40%, no sharp cut-off; inactive = mostly below about 27%
HSP90 refold inh – inhibitors of HSP90 luciferase refolding in rabbit reticulocyte lysate | inhibition, % at 5.6 µM | luciferase refolding luminescence, 3 h | 290,000 compounds, 0.91% hits | AID 1789;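 active = inhibition above the screen-wide mean plus 3 SD, computed separately per campaign, cut at about 16% in these data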;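 also: 0% = DMSO wells and 100% = 60 µM geldanamycin wells; inhibitors lower the luminescence because luciferase stays unfolded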
SENP7 block – blocks the human protease SENP7 | recombinant SENP7, Z-RLRGG-aminoluciferin luminescence, 40 min | inhibition, % at 5 µM | 330,000 compounds, 1.5% hits | AID 434973;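 active = inhibition above about 50% at the single test dose, limit read from the data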;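 also: plate controls were DMSO with enzyme for no effect and no enzyme buffer wells for full effect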
Target sequence (Q9BQF6 706-1050 limits assumed): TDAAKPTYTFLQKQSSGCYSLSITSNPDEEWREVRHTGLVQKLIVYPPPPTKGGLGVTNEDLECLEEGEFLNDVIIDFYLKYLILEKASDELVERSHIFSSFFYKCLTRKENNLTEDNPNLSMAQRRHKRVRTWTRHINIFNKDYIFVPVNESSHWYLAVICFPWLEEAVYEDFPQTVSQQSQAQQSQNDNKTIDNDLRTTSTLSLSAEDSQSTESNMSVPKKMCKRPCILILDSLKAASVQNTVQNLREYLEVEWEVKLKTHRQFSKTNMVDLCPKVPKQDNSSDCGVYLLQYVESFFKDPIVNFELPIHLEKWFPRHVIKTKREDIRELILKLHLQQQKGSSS
SENP6 block – SENP6 protease inhibition; inhibition, % at 10 µM; 330,000 compounds, 1.8% hits; Q9GZR1; Recombinant SENP6 catalytic domain, aminoluciferin luminescence;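 active = inhibition above about 50% at the single tested dose, limit read from the data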;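 also: plate controls were DMSO wells with enzyme for no effect and DMSO wells lacking enzyme for full effect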
SENP8 block-2 – inhibitors of human SENP8 protease. purified SENP8, Z-RLRGG-aminoluciferin cleavage, luminescence. inhibition, % at 10 µM. 330,000 compounds, 1.2% hits. AID 2540; in the data active = inhibition above about 50%
The depositor's hits bear a star.

For CC1(C)Oc2ccc3ccc(=O)oc3c2C(N2CCCCC2)C1O (stereo not drawn) the results were SENP8 block-1 -332, HSP90 refold inh 0, SENP7 block -4, SENP6 block -4 and SENP8 block-2 -12.
CN(C[C@H](Cc1ccccc1)N(C[C@H](Cc1ccccc1)N(CCC(C)(C)C)N=O)N=O)N=O was read as SENP8 block-1 16, HSP90 refold inh 4, SENP7 block 5, SENP6 block -3 and SENP8 block-2 -7.
For NC(=S)N=Nc1c(O)[nH]c2c(Br)cc(Br)cc12 the results were SENP8 block-1 52*, HSP90 refold inh -3, SENP7 block -8, SENP6 block -23 and SENP8 block-2 -9.
Screening Cc1csc(NC(=O)c2ccccc2O)n1 returned SENP8 block-1 -399, HSP90 refold inh -1, SENP7 block 6, SENP6 block 10 and SENP8 block-2 -3.
For CCOC(=O)C1CCCN(CC(=O)Nc2c(C(=O)OC)[nH]c3ccc(C)cc23)C1 (stereo not drawn) the results were SENP8 block-1 -277, HSP90 refold inh 2, SENP7 block -8, SENP6 block -14 and SENP8 block-2 -11.
COc1cccc2sc3ccc(NCCC4CCCN4C)cc3c(=O)c12 (stereo not drawn) was read as SENP8 block-1 9, HSP90 refold inh 2, SENP7 block 12, SENP6 block -8 and SENP8 block-2 -21.
CC(=O)c1ccc(NC(=S)Nc2cccc3ccccc23)cc1 was read as SENP8 block-1 -390, HSP90 refold inh 9, SENP7 block 53*, SENP6 block 91* and SENP8 block-2 65*.
`COc1cc(/C=N/Nc2nncn2/N=C/c2ccc(O)c(OC)c2)ccc1O` gave SENP8 block-1 -106, HSP90 refold inh 12, SENP7 block -2, SENP6 block -13 and SENP8 block-2 -8.
For CSc1ccc(/C=N/NC(=O)CNc2cccc3ccccc23)cc1 the results were SENP8 block-1 -295, HSP90 refold inh 5, SENP7 block 40, SENP6 block 73* and SENP8 block-2 48.
Cc1cc2nc(-c3cccnc3SCC(=O)NC3CC3)[nH]c2cc1C was read as HSP90 refold inh 0, SENP7 block 90*, SENP6 block 88* and SENP8 block-2 81*.
CC(=O)Nc1ccc(/C=C2\Sc3ccccc3C2=O)cc1 was read as SENP8 block-1 -96, HSP90 refold inh -1, SENP7 block 83*, SENP6 block 67* and SENP8 block-2 46.
C#CCOCCOCCOCCNc1nc(N2CCN(C(=O)C(Cc3cc4ccccc4[nH]3)n3cc(C(N)Cc4ccc(O)cc4)nn3)CC2)nc(N2CCN(C(=O)C(Cc3cc4ccccc4[nH]3)n3cc(C(N)Cc4ccc(O)cc4)nn3)CC2)n1 (stereo not drawn) was read as HSP90 refold inh 23*.
Screening Cc1[nH]c(N=Nc2ccccc2)nc1N=Nc1ccccc1 returned SENP8 block-1 68*, HSP90 refold inh -1, SENP7 block 1, SENP6 block -31 and SENP8 block-2 -6.
O=C(NC1CCCCC1)C1CCN(C(=O)c2ccccc2Cl)CC1 was read as SENP8 block-1 8, HSP90 refold inh -1, SENP7 block -10, SENP6 block -29 and SENP8 block-2 -12.
`C(=N\N(c1ccccc1)c1ccccc1)/c1ccc2c(c1)OCO2` gave SENP8 block-1 6, HSP90 refold inh -1, SENP7 block 4, SENP6 block -4 and SENP8 block-2 -2.
Screening CC(=O)c1ccc(NC(=O)CSc2ccc(-c3ccc4c(c3)OCO4)nn2)cc1 returned SENP8 block-1 9, HSP90 refold inh -4, SENP7 block -13, SENP6 block -5 and SENP8 block-2 -11.
Screening Cc1cc(C)c2nc(NNC(=O)c3cc(=O)c4ccccc4o3)sc2c1 returned SENP8 block-1 4, HSP90 refold inh 15, SENP7 block 2, SENP6 block 79* and SENP8 block-2 63*.
O=C(N/N=C/c1ccccc1OCC(=O)N1CCCC1)C(=O)Nc1ccccc1F was read as SENP8 block-1 -2, HSP90 refold inh -1, SENP7 block 61*, SENP6 block 70* and SENP8 block-2 34.
For Cc1ccc(C)c(COC(=O)c2cc(S(=O)(=O)N3CCCCC3)ccc2N2CCOCC2)c1 the results were SENP8 block-1 -3, SENP7 block -7, SENP6 block -2 and SENP8 block-2 -2.
For CN1C=CC=C/C1=C1\SC(=S)N(c2ccccc2)C1=O the results were SENP8 block-1 44*, HSP90 refold inh 3, SENP7 block 12, SENP6 block 14 and SENP8 block-2 6.
For COc1ccc2c(c1)[C@@H]1[C@H](CO2)[C@H](c2ccccc2)[C@]2(C)C(=O)NCC(=O)N12 the results were SENP8 block-1 15, SENP7 block 11, SENP6 block 4 and SENP8 block-2 -4.
Screening CCOc1ccc(-n2c(C)nc(O)c2N=Nc2ccccc2)cc1 returned SENP8 block-1 43*, HSP90 refold inh 1, SENP7 block 6, SENP6 block -2 and SENP8 block-2 3.

Screening results from PubChem.
